The record followed here is PubChem BioAssay AID743398 (Broad Institute, 2014).

The campaign covered roughly 300,000 compounds. About 3,600 (1.2%) were called active. For the sample, actives were picked, then their nearest neighbours and some compounds at random. A number with no mark means an inactive call. Cut-off read from the data, not from the text of the source: active = activation above about 30% (passing the limit was not always enough); inconclusive = no clear call, values can overlap the other calls.

A short description of this test: Wnt/beta-catenin pathway activators, primary screen, cell-based, plate reader, single point (AID 743398).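 Note: 0% = neutral control wells and 100% = positive control wells.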 The settings on record: Wnt/beta-catenin reporter cell assay, activator, at 9.35 µM, active compounds read high.
On to `NC(=O)CSc1nnc(NC(=O)c2ccc(Br)o2)s1`, for which the activation is 3.36%.

`O=C(Nc1ccccc1)c1ccc2c(c1)OCCCO2`: the activation was 19.2%.

With `CCC(CC)C(C(=O)NC1CCCC1)N1CCN(c2cc(C)nc3ccccc23)CC1` (configuration not stated), the activation was -1.19%.

Take `COC(=O)c1c(-c2ccc(OC)cc2)c2c(c3c4cc(OC)ccc4n(S(=O)(=O)c4ccc(F)cc4)c13)C(=O)N(C)C2`: the activation was -8.37%.

With `O=C(NS(=O)(=O)c1cccs1)[C@H]1O[C@@H](n2ccc(=O)[nH]c2=O)[C@H](O)[C@@H]1O`, the activation was -2.42%.

As to `Cc1ccc(Sc2cc(C(=O)c3ccccc3C(=O)O)ccc2[N+](=O)[O-])cc1`, the activation is 0.926%.

In the case of `CC(NC(=O)CSc1nc2c(cc1C#N)CN(C)CC2)c1ccccc1` (configuration not stated), the activation was -0.152%.

As for `COc1ccccc1N(C(=O)Cn1nnc2ccccc21)C(C(=O)NCc1ccco1)c1ccc(C)o1` (configuration not stated), the activation was -2.2%.

In the case of `COc1cccc(C(O)c2nc3ccccc3n2C)c1` (configuration not stated), the activation was 47.8% (active).

As to `CCc1ccc(C2=CC(=O)CC(C)(C)C2=O)cc1`, the activation was -1.61%.

As to `CC(C)Nc1ncnc2c1ncn2[C@H]1CN(Cc2ccncc2)C[C@@H](CO)O1`, the activation is -2.99%.

For `Cc1nc(NC(=O)C23CCC(C)(C(=O)O2)C3(C)C)sc1C` (configuration not stated), the activation is -2.53%.

As to `CS(=O)(=O)c1ccc(Cl)c(NC(=O)Nc2ccccc2)c1`, the activation is 1.45%.

For the molecule `COc1ccc(OC)c(CN2C(=O)CCC2(C)c2nnnn2Cc2ccccc2)c1` (configuration not stated), the activation was -0.624%.

On to `CC(=O)Oc1ccc(Cn2c(C)c(C(=O)NCc3ccc(C#N)cc3)sc2=O)cc1`, for which the activation was -1.94%.

For `c1cnc(N2CCN(c3ccc4ccccc4n3)CC2)nc1`, the activation was 36.8% (active).

On to `CCCOc1ccc(F)cc1-c1cc(C(=O)Nc2ccc(F)c(Cl)c2)[nH]n1`, for which the activation was -0.991%.

For `Cc1ccc(C(=O)NCC(=O)O)s1`, the activation is 0.419%.

As for `Fc1ccc(-c2csc(-c3ccc(C4SCCS4)cc3)n2)cc1F`, the activation was 34% (active).

For `Cc1cnc(NC(=O)c2ccccn2)s1`, the activation was 41.6% (active).

As to `C[C@@H]1ON(C)[C@H]2C[C@H]3c4cc(N5CCOCC5)ccc4CCN3C[C@@H]12`, the activation was -0.66%.

As for `OC(c1ccc(Cl)cc1)c1ncc(-c2ccc(Cl)cc2)[nH]1` (configuration not stated), the activation was 0.492%.

On to `COc1ccc(Cl)cc1S(=O)(=O)N1CCC(O)(c2ccc(Cl)cc2)CC1`, for which the activation is 61.9% (active).

For the molecule `Cc1cc(NC(=O)COc2ccccc2C#N)no1`, the activation is 19%.

As for `Cc1ccc(C(=O)CSc2nnc(Cn3nnc4ccccc43)n2C)cc1`, the activation was -0.352%.

With `O=C1/C(=C/c2cccs2)CCC1C1CCCC1` (configuration not stated), the activation was 39.6% (active).

Turning to `Cn1c(=NC(=O)c2ccco2)sc2cccc(F)c21`, the activation is 61.6% (active).

Regarding `COC(=O)c1ccc(OC(=O)c2cnccn2)cc1`, the activation is -1.23%.

Take `O=C(CSc1nc2ccccc2o1)N1c2ccccc2Sc2ccc(Cl)cc21`: the activation was -2.83%.

Regarding `O=C(Nc1ccc(Cl)cc1)C1Cc2c(-c3ccc4c(c3)OCO4)ccnc2O1` (configuration not stated), the activation was -2.4%.

`C=CCSc1nc2ccccc2[nH]1`: the activation was 0.251%.

For `CCc1ccccc1NC(=O)CSc1nnc(-c2ccncc2)o1`, the activation is 0.131%.

Regarding `COc1ccccc1OCC(=O)O/N=C(\N)c1ccccn1`, the activation is 55.9% (active).

Regarding `O=C1/C(=C/c2cccs2)CCc2ccccc21`, the activation was 24.6%.

As for `O=C(O)c1cc([N+](=O)[O-])c(Nc2cccc3ccccc23)c([N+](=O)[O-])c1`, the activation is 0.153%.

Take `CCCC(=O)N=c1sc2cccc(F)c2n1C`: the activation is 5.33%.

In the case of `COc1ccc(-c2ccc3c(n2)CCCN3S(=O)(=O)c2ccc(C)cc2)cc1`, the activation is -3.98%.

In the case of `COc1ccc(NC(=O)C2Cc3c(-c4cccc(NC(C)=O)c4)ccnc3O2)cc1OC` (configuration not stated), the activation was -0.676%.

Consider `CO/N=C/CC(=O)c1ccc(OC)cc1`, for which the activation was 61.5% (active).

On to `C=CCc1cccc2cc(C(=O)NC3CCCC3)c(=O)oc12`, for which the activation was -0.536%.

On to `Cc1cc2cc3n(c2nn1)N=C(Cl)CC3`, for which the activation is -1.61%.

For `CC(=O)NC(c1cccs1)c1cc(Br)c2cccnc2c1O` (configuration not stated), the activation was -2.66%.

`O=C(Nc1ccccc1N1CCOCC1)c1csc2c1CCCC2`: the activation was 3.53%.

`CCC(C)(C)NC(=O)C(c1cccn1C)N(Cc1ccc(C)cc1)C(=O)Cn1nnc2ccccc21` (configuration not stated): the activation is 0.194%.

For the molecule `Cc1[nH]c2ccccc2c1/C=N\NC(=O)Cn1nnc(-c2ccccc2)n1`, the activation is -3.53%.

On to `CCOc1cc(/C=C2/C(=N)N3OC(C)=CC3=NC2=O)ccc1OC`, for which the activation is 39.2% (active).

As for `Nc1ncnc2c1ncn2[C@@H]1O[C@H](C(=O)N[C@@H](CCc2ccccc2)C(=O)N2CCCN(Cc3cccs3)CC2)[C@@H](O)[C@H]1O`, the activation is 2.88%.

As to `CC(C)CNC(=O)c1cc(-c2ccc(Br)cc2)on1`, the activation is 26.3%.

As to `O=C(Cc1nn[nH]n1)NCCC1=CCCCC1`, the activation is 1.57%.

In the case of `COc1cc2ccccc2cc1C(=O)Nc1ccc(NC(=O)c2cccs2)cc1`, the activation was -6.22%.

With `CCOC(=O)Cn1c2c(n(-c3ccc(F)cc3)c1=O)C=C(c1ccccc1)[C@@H](C)C(C(=O)N(C)C1CCCCC1)=C2`, the activation is -5.16%.

With `CCc1c(C)nc2cc(C)[nH]n2c1=O`, the activation was -2.02%.

For the molecule `COc1ccc(-c2ccc(CN3C(C(C)C)C(=O)N(Cc4cn(CC5CCCCC5)nn4)CCS3(=O)=O)cc2)cn1` (configuration not stated), the activation is -0.388%.

Regarding `COc1ccc(C2C(C#N)=C(N)N(c3ncn[nH]3)C3=C2C(=O)CCC3)cc1` (configuration not stated), the activation is 43.2% (active).

As for `COc1ccc(C(=O)N2CCCCC2c2cc(C(=O)Nc3ccccc3)no2)cc1` (configuration not stated), the activation is -2.86%.

`CN1CCCCC(NC(=O)C(C)(C)C)C1=O` (configuration not stated): the activation is -0.306%.

For the molecule `COc1ccc(SSc2ccc(OC)cc2C(=O)O)c(C(=O)O)c1`, the activation is -2.15%.
